Data taken from PubChem BioAssay (Tox21).
Results filed as inconclusive are left out. Unmarked numbers belong to inactive results. Calls of active or inactive are those of the source. Calls come from the whole dose curve; as a rule, active = well fitted activation curve with a large enough effect in the repeat runs; inconclusive = weak or mixed curves; inactive = no such curve, though single readings can be large or run the other way.

target: Nuclear receptor subfamily 1 group I member 2 (Rattus norvegicus) (UniProt Q9R1A7); assay: Rat pregnane X receptor (rPXR) activation by small molecules, qHTS assay (AID 1346983); conditions: rPXR luciferase reporter cells, One-Glo luminescence, 24 h; max activation: hits give high values; note: nearly all actives have a fitted effect of over 20% in size
Sequence (Q9R1A7 whole entry, looked up): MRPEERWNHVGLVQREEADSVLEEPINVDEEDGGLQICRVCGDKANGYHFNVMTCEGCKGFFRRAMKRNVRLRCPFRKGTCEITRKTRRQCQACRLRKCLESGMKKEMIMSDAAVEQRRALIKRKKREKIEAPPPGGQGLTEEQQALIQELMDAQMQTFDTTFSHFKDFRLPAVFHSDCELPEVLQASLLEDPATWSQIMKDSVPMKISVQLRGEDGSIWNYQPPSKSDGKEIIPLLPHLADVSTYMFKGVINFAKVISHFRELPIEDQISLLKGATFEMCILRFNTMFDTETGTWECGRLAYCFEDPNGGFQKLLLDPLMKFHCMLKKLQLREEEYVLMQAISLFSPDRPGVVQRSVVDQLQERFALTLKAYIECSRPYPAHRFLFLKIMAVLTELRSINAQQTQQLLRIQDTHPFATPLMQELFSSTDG
Text: National Center for Advancing Translational Sciences [NCATS] NIH Chemical Genomics Center [NCGC] U.S. Environmental Protection Agency [EPA] National Institutes of Environmental Health Sciences [NIEHS] National Toxicology Program [NTP] Assay overview: The Pregnane X receptor (PXR), a ligand activated nuclear receptor plays a critical role in the regulation of genes involved in drug metabolism and transporters. PXR binds xenobiotics and when compounds interact with PXR produces enhanced expression of CYP3A genes. In humans PXR activation and CYP3A4 induction can be problematic due to their interactions with co-medicated drugs and decrease their efficacy or increase their own metabolism. However, there are known species-specific differences with regard to PXR activation that should be taken into account when animal PXR data are extrapolated to humans. A cell based rat PXR (rPXR) assay (developed by Puracyp, Inc., CA) was used to assess the activation of rPXR.
Assay Protocol Summary: rPXR cells were dispensed at 2,000 per well in 5uL of assay medium into white, solid-bottom 1536-well plates using a Multidrop Combi dispenser (Thermo Scientific). The assay plates were incubated at 37 C for 5hr before transferring 23 nL of test compounds dissolved in DMSO and positive control via Pintool station (Wako). The assay plates were incubated at 37 C for 24 hr. Then 5ul One-Glo assay reagent (Promega) was added to each plate by a Flying Reagent Dispenser (FRD, Aurora Discovery) and following 30 min incubation at room temperature, luciferase activity was quantified on a ViewLux plate reader (Perkin Elmer).
% is set by controls: 0 for no effect and ±100 for the full control effect; potency is the fitted concentration of half-maximal effect.

Row | Structure (SMILES) | max activation [%] | Potency
1 | C[N+](C)(C)CCOC(N)=O | 0.11 | –
2 | CO/N=C1\CN(c2nc3c(cc2F)c(=O)c(C(=O)O)cn3C2CC2)CC1CN (stereo not given) | -0.199 | –
3 | O=C1OCCN1/N=C/c1ccc([N+](=O)[O-])o1 | -6.39 | –
4 | CCCCCCCCCCCC(=O)[O][Sn]([CH2]CCC)([CH2]CCC)[O]C(=O)CCCCCCCCCCC | -0.202 | –
5 | CN1CCN(CCCN2c3ccccc3Sc3ccc(S(=O)(=O)N(C)C)cc32)CC1 | 4.5 | –
6 | CC(=O)CC(c1ccc([N+](=O)[O-])cc1)c1c(O)c2ccccc2oc1=O (stereo not given) | -1.52 | –
7 | Cc1cc(O)c(C(C)C)cc1Cl | -0.692 | –
8 | O=C(CCCCCCC(=O)Nc1ccccc1)NO | -13.8 | –
9 | COc1cc2ncnc(Nc3ccc(F)c(Cl)c3)c2cc1OCCCN1CCOCC1 | -4.52 | –
10 | CCC1(C)CC(=O)NC1=O (stereo not given) | -2.98 | –
11 | CCn1cc(C(=O)O)c(=O)c2cc(F)c(N3CCNCC3)nc21 | -1.42 | –
12 | CCc1nn(CCCN2CCN(c3cccc(Cl)c3)CC2)c(=O)n1CCOc1ccccc1 | – | 12.6 µM (active)
13 | CCCCCC=CCC=CCCCCCCCC(=O)OCC | -2.8 | –
14 | CN1CCN(c2c(F)cc3c(=O)c(C(=O)O)cn4c3c2OCN4C)CC1 | -1.24 | –
15 | CCCCC(=O)O[C@]1(C(=O)CO)CC[C@H]2[C@@H]3CCC4=CC(=O)CC[C@]4(C)[C@H]3[C@@H](O)C[C@@]21C | – | 6.31 µM (active)
16 | CCCCN(CCCC)CCCOC(=O)c1ccc(N)cc1 | 0.416 | –
17 | C[C@@H]1C[C@H]2[C@@H]3CCC4=CC(=O)C=C[C@]4(C)[C@@]3(F)[C@@H](O)C[C@]2(C)[C@H]1C(=O)CO | – | 2.51 µM (active)
18 | Cc1cc(OI)c(C(C)C)cc1-c1cc(C(C)C)c(OI)cc1C | 0.407 | –
19 | CCCCC1C(=O)N(c2ccccc2)N(c2ccc(O)cc2)C1=O (stereo not given) | 1.09 | –
20 | CC(=O)Oc1ccc(C(=C2CCCCC2)c2ccc(OC(C)=O)cc2)cc1 | -2.09 | –

Row | Structure (SMILES) | max activation [%] | Potency
21 | CCN(CC)CCNC(=O)c1ccc(NC(C)=O)cc1 | -1.35 | –
22 | C[C@]12CCC(=O)C=C1C=C[C@@H]1[C@@H]2CC[C@@]2(C)[C@H]1CC[C@@]21CCC(=O)O1 | 4.49 | –
23 | CC(C)(C)C(=O)C(Oc1ccc(Cl)cc1)n1ccnc1 (stereo not given) | – | 12.6 µM (active)
24 | CCC(C(=O)OCCOCCN(CC)CC)c1ccccc1 (stereo not given) | -2.49 | –
25 | CC1CC(O)CC(C)(C)C1 (stereo not given) | -0.957 | –
26 | Cc1c(C(=O)NN2CCCCC2)nn(-c2ccc(Cl)cc2Cl)c1-c1ccc(Cl)cc1 | -8.23 | –
27 | CNCCCC1c2ccccc2C=Cc2ccccc21 | -3.85 | –
28 | CC1(C)O[C@@H]2C[C@H]3[C@@H]4CCC5=CC(=O)C=C[C@]5(C)[C@H]4[C@@H](O)C[C@]3(C)[C@]2(C(=O)CO)O1 | – | 8.91 µM (active)
29 | CCc1c2c(nc3ccc(OC(=O)N4CCC(N5CCCCC5)CC4)cc13)-c1cc3c(c(=O)n1C2)COC(=O)[C@]3(O)CC | -2.7 | –
30 | N#C/C(=C1\SCC(c2ccccc2Cl)S1)n1ccnc1 (stereo not given) | -0.365 | –
31 | O=C(OCCOCCO)c1ccccc1Nc1cccc(C(F)(F)F)c1 | -0.0091 | –
32 | Nc1nccs1 | -2.81 | –
33 | CCCCCCCCCCCCCCC[C@H](O)[C@@H](N)CO | 0.49 | –
34 | CCOc1cc(N)c(Cl)cc1C(=O)NCC1CN(Cc2ccc(F)cc2)CCO1 (stereo not given) | 0.0903 | –
35 | CCCOC(=O)c1ccc(N)cc1 | 14.2 | –
36 | O=C(NCCCN1CCOCC1)c1ccc(Cl)cc1 | 4.03 | –
37 | CCc1cccc(N(C)C(N)=Nc2cccc3ccccc23)c1 | -1.24 | –
38 | O=C(O)C(Cc1cc(I)c(O)c(I)c1)c1ccccc1 (stereo not given) | -2.03 | –
39 | O=C(Nc1ccc([N+](=O)[O-])cc1)Nc1ccc([N+](=O)[O-])cc1 | -0.532 | –
40 | C[N+]1(C)CCC(=C(c2ccccc2)c2ccccc2)CC1 | -1.49 | –
